Sm TGR block: blocks Schistosoma mansoni thioredoxin glutathione reductase | Q962Y6 | purified TGR, DTNB reduction, TNB absorbance 405 nm | Potency, µM (top dose mostly 114 µM), hits mostly inhibitors | actives 3% (n = 360,000); further: nearly all actives have a fitted effect of over 60% in size
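First, TGR (20 nM dispensed) and NADPH were mixed with compound. Second, a 15 min room-temperature incubation followed. Third, further NADPH and then DTNB were added to start the reaction. Finally, TNB absorbance was monitored kinetically.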
AmpC no deterg: inhibitors of E. coli AmpC beta-lactamase without detergent. AmpC nitrocefin hydrolysis, absorbance 480 nm, 0.0001% Triton. Potency, µM (titrated, usually from 57.1 µM), actives largely listed as inhibitors. actives 0.52% (n = 330,000). AID 485341; further: nearly all actives have a fitted effect of over 20% in size
Target sequence (P00811 whole entry, looked up): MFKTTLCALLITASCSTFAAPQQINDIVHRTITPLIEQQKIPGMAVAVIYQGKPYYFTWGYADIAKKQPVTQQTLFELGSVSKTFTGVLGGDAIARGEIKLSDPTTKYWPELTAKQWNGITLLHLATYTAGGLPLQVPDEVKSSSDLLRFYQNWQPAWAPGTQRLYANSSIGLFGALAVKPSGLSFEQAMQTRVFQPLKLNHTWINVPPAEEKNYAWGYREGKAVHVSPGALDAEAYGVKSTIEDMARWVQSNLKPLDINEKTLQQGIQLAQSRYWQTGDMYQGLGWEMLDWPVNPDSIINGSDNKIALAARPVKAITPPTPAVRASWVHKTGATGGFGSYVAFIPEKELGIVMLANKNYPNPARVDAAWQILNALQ
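AmpC (5.3 nM in the dispensed reagent) in 20 mM phosphate pH 7.0 with 0.01% (detergent screen) or 0.0001% Triton X-100 was preincubated with compounds for 15 min at room temperature. Nitrocefin was then added from an 800 uM solution, and hydrolysis was followed at 480 nm.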
AmpC inh detg: inhibitors of E. coli AmpC beta-lactamase with detergent; P00811; AmpC hydrolysis of nitrocefin, absorbance 480 nm, 0.01% Triton; Potency, µM (top dose mostly 114 µM), usual class: inhibitors; actives 0.041% (n = 370,000); AID 485294; further: nearly all actives have a fitted effect of over 25% in size
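AmpC (5.3 nM in the dispensed reagent) in 20 mM phosphate pH 7.0 with 0.01% (detergent screen) or 0.0001% Triton X-100 was preincubated with compounds for 15 min at room temperature. Nitrocefin was then added from an 800 uM solution, and hydrolysis was followed at 480 nm.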
Numbers stand for hits; . = inactive; ? = inconclusive; / = no result given. Most compounds without a hit are left out; they make up all but 3.3% or so of the library. The call rests on the fitted dose curve; in most records, active means well fitted curve in the direction sought with a large enough effect; inconclusive means small, poorly fitted or top-dose-only effect, or another doubt; inactive means no such curve, though single readings can be large; an effect the other way counts as inactive or inconclusive.

SMILES	Sm TGR block	AmpC no deterg	AmpC inh detg
Cc1ccc(N2NC(=O)/C(=C/c3ccc(-c4ccc(Cl)c(C(=O)O)c4)o3)C2=O)cc1C	.	.	.
Cc1ccccc1CN1CCN(CC(=O)NCc2ccccc2Cl)C1=O	.	/	.
COc1ccc(Nc2nc3c(S(=O)(=O)c4ccccc4)nnn3c3ccsc23)cc1OC	.	/	.
O=C(O)C1C2C=CC(O2)C1C(=O)Nc1ccc2c(c1)OCCO2 (configuration not stated)	35µM	.	?
CCN1CCN(C(=O)CS(=O)Cc2nc(-c3ccc(OC)cc3)oc2C)CC1 (configuration not stated)	?	.	.
COc1ccc2oc(C(=O)OCC(=O)Nc3ccc(C(=O)N(C)C)cc3)c(C)c2c1	.	.	.
C=CCN1C=C2C(=O)C(C)(OC(=O)C3CCCC3)C(=O)C(c3ccccc3)=C2C=C1CCCC(=O)OC (configuration not stated)	?	.	.
COc1ccccc1-c1nnc(SCCOc2ccccc2C)o1	.	/	.
Cn1c(=O)c(=O)n(C)c2cc(N3CCCC3)c(NC(=O)c3ccc(C(C)(C)C)cc3)cc21	?	/	.
CCN(C(=O)c1ccc(Cl)c(S(=O)(=O)Nc2c(C)n(C)n(-c3ccccc3)c2=O)c1)c1ccccc1	/	.	/
CC(=O)c1cccc(NS(=O)(=O)c2c(C(=O)N3CCOCC3)c(C)n(C)c2C)c1	.	.	.
O=C(OCc1nnc(-c2ccccc2)o1)C1CC(=O)N(Cc2ccco2)C1 (configuration not stated)	14µM	.	.
CCCC(O)(CCN1CCCCC1)c1ccc(OCC)cc1 (configuration not stated)	3.98µM	.	.
CCOc1ccccc1-n1nnnc1SCC(=O)NC(=O)NCc1ccco1	44.7µM	.	?
CCOc1ccc(C(=O)NCC(=O)NCC(c2ccco2)N2CCCCC2)cc1 (configuration not stated)	89µM	.	.
COC(=O)N1C(=O)[C@](c2ccccc2)(C(C)C)N1C(=O)OC	.	.	.
CCOC(=O)N1CCN(c2nc3c(C)cccn3c(=O)c2C=O)CC1	39.8µM	.	.
O=C(Nc1ccc2oc(-c3cccnc3)nc2c1)c1ccc(-c2ccccc2OC(F)(F)F)o1	?	/	.
O=C(c1cc2n(n1)C(C(F)(F)F)CC(c1ccco1)N2)N1CCc2ccccc2C1 (configuration not stated)	?	.	.
CC(C)(C)c1ccc(C(=O)NCC(c2ccco2)S(=O)(=O)c2ccccc2)cc1 (configuration not stated)	.	/	.
CCOCCc1nn2c(=O)cc(COC(=O)c3ccc(NC(=O)C(C)(C)C)cc3)nc2s1	.	/	.
CCOc1ccc(C2CC(c3c(O)c4ccccc4oc3=O)=NN2c2ccccc2)cc1OC (configuration not stated)	.	.	?
CCOc1ccccc1NC(=O)Cn1c(=O)ccc2cc(S(=O)(=O)N3CCCC3)ccc21	.	/	.
COc1ccc(NS(=O)(=O)c2ccc(N3CCCCS3(=O)=O)cc2)cc1Cl	.	/	.
CC(C)COCc1ccc(O)c2ncccc12	15.8µM	.	.
SMILES	Sm TGR block	AmpC no deterg	AmpC inh detg
O=C1c2ccc(-c3ccc4c(c3)C(=O)N(CCO)C4=O)cc2C(=O)N1CCO	.	.	?
NC(=O)c1cc(N2C(=O)C=CC2=O)ccc1Cl	0.4µM	.	.
O=C(O)c1cccc(NC(=O)c2ccc3c(c2)C(=O)N(C2CCCCC2)C3=O)c1	.	.	.
Cc1nc(NC(=O)COC(=O)/C=C/c2ccco2)c(Cl)cc1Cl	8.9µM	.	.
COc1ccc(S(=O)(=O)Cc2ccc(C(=O)NC3CCCCCC3)o2)cc1	.	.	.
Cc1nn(C)c(C(=O)NNC(=O)NC2CCCCC2)c1Cl	.	.	.
O=C(NCCc1cccc(Cl)c1)c1ccc(OC2CCN(Cc3ccccn3)CC2)cc1	.	.	.
CN(C)S(=O)(=O)N1CCC(Oc2cccc(C(=O)NC3CCOC3)c2)CC1 (configuration not stated)	.	.	.
COc1ccc(OC)c(NC(=O)CN2CCC(NC(=O)c3ccccc3C)CC2)c1	.	.	.
Nc1ncc(Br)cc1S(=O)(=O)NCCC(=O)N1CCN(c2ccccc2)CC1	.	.	.
C=CCn1c(C)cc(-c2csc(NC(=O)CCc3nc4ccccc4c(=O)[nH]3)n2)c1C	.	.	.
COc1ccc(/C=C(\NC(=O)c2ccc(C)cc2)C(=O)Nc2c(C)n(C)n(-c3ccccc3)c2=O)cc1	.	.	.
O=C1NC(=S)N(c2ccc(F)cc2)C(=O)/C1=C\c1ccoc1	32µM	.	.
COc1cccc(CNC(=O)c2c(O)nc3ccccn3c2=O)c1	.	/	.
CCOC(=O)N1CCC(N2CCN(Cc3ccccc3)C(CCO)C2)CC1 (configuration not stated)	16µM	.	.
Cc1ccc(-c2nc(CS(=O)(=O)CC(=O)N3CCCCCC3)c(C)o2)cc1	?	6.3µM	.
O=C(/C=C/c1cccnc1)c1cccc(O)c1	28µM	.	.
COc1cccc(Cn2c(NCc3ccco3)nc3c2c(=O)n(C)c(=O)n3C)c1	.	.	.
Nc1nc(-c2cccs2)c(CC(=O)O)s1	40µM	.	.
COC(=O)c1ccc(/C=C/C(=O)OCC(=O)Nc2ncc(Cl)cc2Cl)cc1	.	.	.
CCn1c(=S)sc2c(=O)n(CC(=O)Nc3ccc(OC)c(Cl)c3)c(C)nc21	.	6.31µM	.
Cc1nnc(NC(=O)c2c(F)cccc2F)s1	.	18µM	.
Cc1ccc(N2CCC(N3CCN(C4CCCCC4)C(CCO)C3)CC2)cc1 (configuration not stated)	?	.	.
CC1(c2ccccc2)NC(=O)N(CC(=O)Nc2ccccc2N2CCCCC2)C1=O (configuration not stated)	.	.	.
Cc1c(C)c2ccc(OCC(=O)NCCCn3ccnc3)c(C)c2oc1=O	.	.	.
SMILES	Sm TGR block	AmpC no deterg	AmpC inh detg
CC(C)(C)c1ccc(-n2nc(C#N)c(Cl)cc2=O)cc1	8.9µM	.	.
Cc1cccc(OCCc2c(C)[nH]c(=S)[nH]c2=O)c1	.	.	.
O=C(CSc1ncnc2c1oc1ccccc12)Nc1nc2ccccc2s1	.	0.794µM	?
Cc1cc(C)nc(N/N=C/c2ccc(N3CCOCC3)cc2)n1	/	.	.
COC(=O)[C@H](CC(C)C)N(Cc1ccccc1)S(=O)(=O)N(Cc1ccc(OC)cc1)[C@@H](CC(C)C)C(=O)OC	/	.	/
CSc1ncc(/C=C2/C(=O)NC(=O)N(c3ccc(C(C)C)cc3)C2=O)cn1	11µM	.	.
Cn1cc(Br)c(C(=O)Nc2c(F)c(F)c(F)c(F)c2F)n1	.	.	.
Oc1ccc(NCc2ccccc2OCc2ccc(Cl)cc2)cc1	45µM	/	.
CC1CC(C)(C)Nc2ccc(OC(=O)c3ccco3)cc21 (configuration not stated)	.	.	.
CC(C)=NNc1nc2c(c(=O)[nH]c(=O)n2C)n1CCc1ccccc1	.	.	.
CCC(CC)C(=O)N1c2ccc(F)cc2CCC1C (configuration not stated)	.	.	?
CCOC(=O)c1c(NC(=O)/C=C/c2ccc(OCC)cc2)sc(C(C)=O)c1C	.	/	.
CC(=O)Nc1ccccc1-c1nc2ccccc2n(Cc2cccc(Br)c2)c1=O	.	/	.
Cc1cc(C)c2sc(N3CCN(C(=O)c4ccc(N(C)C)cc4)CC3)nc2c1	.	/	.
COC(=O)c1ccccc1NC(=O)c1nc(S(=O)(=O)Cc2ccccc2F)ncc1Cl	.	/	.
NC(=O)C1CCCNC1 (configuration not stated)	28.2µM	.	?
N#C/C(=C(/O)C(Cl)(Cl)Cl)c1nc2ccccc2[nH]1	3.98µM	.	.
Cn1cc(C(=O)N/N=C/c2ccc([N+](=O)[O-])cc2)c2ccccc21	.	.	.
O=C1COc2ccc(C(=O)COC(=O)c3cnc(Cl)c(Cl)c3)cc2N1	.	.	.
O=C(CN(Cc1ccco1)C(=O)c1ccc([N+](=O)[O-])cc1)Nc1ccccc1C(F)(F)F	20µM	.	.
